This is a sample that favours compounds with a hit; in the whole collection about 3.8% have one here.
tim10-1 inh: tim10-1 yeast growth inhibition | 330,000 compounds, 2.2% hits | AID 463190 | inhibition, % at 20 µM | S. cerevisiae tim10-1 ts strain growth, BacTiter-Glo, 24 h;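 active means inhibition of at least 40%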;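 further: mutant grown at 25 °C; 0% = DMSO wells with yeast and 100% = wells holding no yeast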
NLRP3 yeast inh: inhibitors of NALP3 inflammasome in yeast; Yeast reconstituted NLRP3/ASC/caspase-1, beta-gal luminescence, 24 h; inhibition, % at 10 µM; 330,000 compounds, 0.39% hits; AID 2825;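 active means inhibition of 50% or more; inactive means inhibition below 50%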;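 further: plate controls were induced DMSO wells for no effect and uninduced yeast grown without galactose for full effect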
tim23-1 inh: tim23-1 yeast growth inhibition | inhibition, % at 20 µM | 330,000 compounds, 1.3% hits | S. cerevisiae tim23-1 growth, BacTiter-Glo luminescence, 24 h;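 active means growth inhibition of the mutant yeast at or above 50%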;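 further: temperature-sensitive mutant grown at 25 °C; plate controls were DMSO-treated mutant yeast for no effect and medium wells lacking yeast for full effect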
TIM10 inh: TIM10 yeast growth inhibition; S. cerevisiae TIM10 strain growth, BacTiter-Glo luminescence, 24 h; inhibition, % at 10 µM; 330,000 compounds, 1.4% hits; AID 463195;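 active means inhibition of 40% or more at the single tested concentration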;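 further: wild-type TIM10 isogenic control strain grown at permissive 25 °C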
CR mimetic SO: yeast age-related superoxide inhibition as caloric restriction mimetic; S. cerevisiae aged cells, superoxide DHE fluorescence; stronger effect = lower value; superoxide response (% of plate mean), % at 10 µM; 330,000 compounds, 0.18% hits;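 active means superoxide response under a set limit, about three screen SD below normal, cut at about 65% in these data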;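 further: yeast aged for seven days with compound at 30 °C before DHE staining; 100% = average MFI of all compound-treated wells on the plate with controls excluded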
tim10-1 conf: confirmation of tim10-1 mutant yeast growth inhibitors; inhibition, % at 20 µM; shares compounds with tim10-1 inh; S. cerevisiae tim10-1 ts strain growth, BacTiter-Glo, 24 h; 7,400 compounds, 56% hits; AID 463213;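 active means inhibition of yeast growth at or above a set limit in either of two repeat tests at 20 µM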;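 further: tim10-1 mutant grown at permissive 25 °C to find synthetic lethal compounds; 0% = DMSO yeast wells and 100% = medium wells without yeast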
TIM10 conf: confirmation of TIM10 yeast growth inhibitors; shares compounds with TIM10 inh; S. cerevisiae tim10 strain growth, BacTiter-Glo luminescence, 24 h; inhibition, % at 10 µM; 4,600 compounds, 63% hits; AID 463215;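 active means inhibition of yeast growth at or above a set limit in either of two replicates at 10 µM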;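 further: this counterscreen used the strain with wild-type TIM10; 0% = yeast with DMSO and 100% = medium wells lacking yeast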
* = called active by the depositor; . = not tested or not shown.

SMILES	tim10-1 inh	NLRP3 yeast inh	tim23-1 inh	TIM10 inh	CR mimetic SO	tim10-1 conf	TIM10 conf
COc1cccc(C(=O)NC(=S)Nc2ccccc2N2CCCC2)c1	41*	16	35	49*	115	30*	44*
O=c1[nH]c2ccc(S(=O)(=O)Nc3ccccc3O)cc2[nH]1	1	18	7	11	100	.	.
O=C(Nc1nnc(CC2=CCCCC2)s1)c1cccs1	47*	19	30	72*	105	42*	-27
CCOC(=O)c1c(C)oc2ccc(O)c(CN(C)C)c12	22	18	21	10	99	.	.
O=C(c1nc2ccccn2c1CNCCCn1nnc2ccccc21)N1CCOCC1	14	1	3	3	116	.	.
CN=C(Nc1ccc(Br)cc1)SC1CC(=O)N(c2ccc(OC)cc2)C1=O (configuration not stated)	41*	6	18	45*	134	22	27
O=C(c1ccc(CS(=O)Cc2ccc(Cl)cc2)o1)N1CCN(c2cccc(Cl)c2)CC1 (configuration not stated)	40*	21	10	17	122	0	.
CCOC(=O)c1ccc(N=c2sc(C(=O)OC)cc(=O)n2-c2ccc(C(=O)OCC)cc2)cc1	15	9	20	24	107	.	.
CC1=Nc2cc(C(=O)NCc3ccco3)ccc2Sc2ccc(C)cc21	44*	13	34	14	109	30	.
c1ccc(Nc2cc(-c3ccccc3)nc3ncnn23)cc1	48*	14	35	57*	105	43*	48*
O=C(/C=C/c1cn(-c2ccccc2)nc1-c1cccnc1)c1ccco1	57*	12	41	48*	82	48*	41*
CCOc1ccc(CCNC(=O)Cn2nc(C)c3c(C)n(-c4ccccc4)nc3c2=O)cc1	-5	11	6	-6	95	.	.
O=C(c1ccc(-c2ccc([N+](=O)[O-])cc2)o1)N1CCCCC1	54*	-18	33	40*	82	46*	25
CCN(CC)C(=O)[C@H]1CC(CC(=O)NCCC2=CCCCC2)C(=O)N2CCc3c([nH]c4ccc(OC)cc34)[C@]12C (some centres not stated)	9	.	29	3	89	.	.
CC(C)Oc1ccc(CNC(=S)N/N=C/c2ccc([N+](=O)[O-])cc2)cc1	43*	28	-3	-2	106	22	.
Clc1ccc(CN2CCN(c3ncnc4scc(-c5cccs5)c34)CC2)cc1	44*	4	29	44*	107	38*	32*
Cc1cc(C)c2c(-n3cccc3)c(C(=O)NNS(=O)(=O)c3ccc(Br)cc3)sc2n1	41*	-1	49	41*	116	44*	21
S=C(Nc1ccc(Cl)cc1)NC1CCCCC1	7	42	23	3	103	.	.
COc1ccc(-n2ncc3c(N4CCN(Cc5ccccc5)CC4)ncnc32)cc1	46*	10	26	30	88	25	.
Cc1cccc[n+]1CCCCCCCCCC[n+]1ccccc1C	52*	14	50	46*	86	70*	47*
Cn1c(=O)n(Cc2ccc(Br)cc2)c2ccccc21	27	49	30	25	94	.	.
CC1CN(C(=O)COC(=O)c2nn(-c3ccccc3)c(=O)c3ccccc23)CC(C)O1 (configuration not stated)	4	18	12	9	114	.	.
CCOC(=O)CNC(c1ccccc1)c1cc(Br)ccc1NC(=O)CCN1CCOCC1 (configuration not stated)	45*	45	-13	55*	90	40*	40*
COc1ccc(Nc2ccccc2N)cc1	47*	39	36	27	97	24	.
CCCCn1c(CN2CCN(c3ccccc3)CC2)nc2c1c(=O)n(C)c(=O)n2C	24	7	20	9	106	.	.
SMILES	tim10-1 inh	NLRP3 yeast inh	tim23-1 inh	TIM10 inh	CR mimetic SO	tim10-1 conf	TIM10 conf
CC1(C)CC(=O)C2=C(C1)Nc1ccccc1NC2	30	21	23	27	94	.	.
S=c1[nH]nc(CSc2nc3ccccc3s2)n1C1CCCCC1	47*	38	31	49*	93	42*	2
O=C1/C(=C/c2cccnc2)CC/C1=C\c1cccnc1	11	2	14	1	118	.	.
Cc1nn(CCC(N)=S)c2nc(-c3cccs3)cc(C(F)(F)F)c12	44*	22	32	55*	125	41*	41*
COCCCn1c(SCC(=O)N2CC(=O)Nc3ccccc32)nnc1-c1ccoc1C	5	1	3	4	120	.	.
COc1cccc(C(=O)OCC(=O)Nc2ccc(N3CCOCC3)cc2)c1	-1	-4	3	-6	72	.	.
Clc1cccc(C2Nc3cccc4cccc(c34)N2)c1Cl	42*	26	48	26	101	58*	.
Cc1ccc(S(=O)(=O)N2C/C=C\CN(S(=O)(=O)c3ccccc3Br)CC2)cc1	25	.	49	9	93	.	.
COc1ccc(/C=C2\CCc3ccccc3C2=O)cc1Cn1cccn1	43*	34	36	42*	96	40*	13
O=[N+]([O-])c1cccc(-c2ccc(/C=N/NC(=S)Nc3cccc(F)c3)o2)c1	52*	23	47	57*	94	46*	59*
O=C(c1ccc(F)cc1)C(CN1CCOCC1)c1ccccc1 (configuration not stated)	53*	42	49	57*	87	36*	64*
CCOc1ccc(N2C(=O)CC(Sc3nc4ccc(OCC)cc4s3)C2=O)cc1 (configuration not stated)	-5	19	-20	-7	105	.	.
Cc1ccc(-n2sc3ccccc3c2=O)cc1S(=O)(=O)N1CCCCC1	87*	9	17	57*	109	89*	76*
CCOC(=O)CSc1nnc(-c2ccoc2C)n1-c1ccc(C)cc1	28	3	25	8	81	.	.
COc1ccc(N(CC(=O)N2CCCC2)S(=O)(=O)c2ccc(NC(C)=O)cc2)cc1	11	8	13	-1	91	.	.
O=C(COC(=O)c1ccc2ncsc2c1)Nc1cc([N+](=O)[O-])ccc1Cl	-16	1	-12	-7	93	.	.
FC(F)(F)c1cc(-c2ccccc2)nc(-n2cncn2)n1	10	10	8	3	113	.	.
O=C(C[n+]1cn(C(F)F)c2ccccc21)c1ccc(OC(F)F)cc1	56*	-6	49	53*	117	47*	39*
O=c1cc(-c2ccccc2)n(S(=O)(=O)c2ccc3ccccc3c2)o1	42*	-4	21	64*	87	37*	44*
COc1ccc(C(=O)Nc2ccc(S(=O)(=O)N3CCCCC3)cc2)cc1	48*	13	43	61*	102	64*	62*

Screening data deposited in PubChem BioAssay by several laboratories.
